Measurements from PubChem BioAssay (Tox21).
Results filed as inconclusive are left out. A number with no mark means an inactive call. Calls of active or inactive are those of the source. The call rests on the fitted dose curve; in most records, active means well fitted inhibition curve with a large enough effect in the signal ratio in the repeat runs (not every such curve was filed as active); inconclusive means weak or mixed curves, or effect the other way; inactive means no such curve, though single readings can be large or run the other way; the % refers to the signal ratio.

Biological target: Bile acid receptor (Homo sapiens) (UniProt Q96RI1)
Sequence (Q96RI1 whole entry, looked up): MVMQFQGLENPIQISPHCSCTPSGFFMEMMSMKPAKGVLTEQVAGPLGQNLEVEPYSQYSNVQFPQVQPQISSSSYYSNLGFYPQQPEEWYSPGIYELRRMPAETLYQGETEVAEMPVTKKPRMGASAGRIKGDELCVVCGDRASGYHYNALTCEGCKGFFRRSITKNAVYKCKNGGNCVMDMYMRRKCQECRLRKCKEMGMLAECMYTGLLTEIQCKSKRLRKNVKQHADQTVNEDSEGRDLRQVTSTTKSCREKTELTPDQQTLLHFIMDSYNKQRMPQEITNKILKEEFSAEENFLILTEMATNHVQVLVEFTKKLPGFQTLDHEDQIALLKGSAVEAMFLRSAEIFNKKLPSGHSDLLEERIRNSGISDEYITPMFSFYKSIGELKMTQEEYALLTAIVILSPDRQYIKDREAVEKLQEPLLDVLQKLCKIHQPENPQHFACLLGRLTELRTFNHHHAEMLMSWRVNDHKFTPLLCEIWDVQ
Experiment: qHTS assay to identify small molecule antagonists of the farnesoid-X-receptor (FXR) signaling pathway (AID 743217)
Settings: HEK293T FXR-UAS-bla, beta-lactamase ratio, CDCA-stimulated, 16 h; series mostly up to 62.6 µM; activity change, negative = inhibition: at the top concentration
From the text: U.S. Tox21 Program National Center for Advancing Translational Sciences [NCATS] NIH Chemical Genomics Center [NCGC] U.S. Environmental Protection Agency [EPA] National Institutes of Environmental Health Sciences [NIEHS] National Toxicology Program [NTP] U.S. Food and Drug Administration [FDA] Tox21 Assay Overview: The farnesoid-X-receptor (FXR), a nuclear hormone receptor, is highly expressed in liver, intestine, kidney and adrenal cortex. Natural ligands of FXR are the bile acids (Cholic acid, Chenodeoxy cholic acid etc). FXR is an important regulator of diverse metabolic pathways, including the bile acid homeostasis, lipid and glucose metabolisms. FXR regulates the expression of target genes by binding either as a monomer or as a heterodimer with the retinoid X receptor (RXR). Numerous studies have reported that FXR exerts protective function during cholestasis, diabetes, liver regeneration, and cancer. To identify compounds that inhibit FXR signaling, GeneBLAzer FXR-UAS-bla HEK 293T cell line (Invitrogen, Carlsbad, CA) containing a beta-lactamase reporter gene under the control of a UAS response element was used to screen the Tox21 10K compound library.
Tox21 Assay Protocol Summary: FXR-bla cells were dispensed at 5000 cells/5uL/well in 1536-well black wall/clear bottom plates using a Multidrop Combi (Thermo Fisher Scientific, Waltham, MA) dispenser. After the assay plates were incubated at 37C and 5% CO2 for 5 h, 23 nL of compounds dissolved in DMSO, positive controls or DMSO only was transferred to the assay plate by a Pintool station (Kalypsys, San Diego, CA), followed by addition of 1 uL Chenodeoxycholic acid (50 uM, final concentration in the wells). The assay plates were incubated at 37C for 16 h. After 1 uL of LiveBLAzerTM B/G FRET substrate was added using a Bioraptr Flying Reagent Dispenser (FRD) workstation (Beckman Coulter, Indianapolis, IN), the plates were incubated at room temperature for 2 h, and fluorescence intensity was measured by an Envision plate reader (PerkinElmer, Shelton, CT).
On the % scale 0 is the no-effect control and ±100 the full control effect; potency means the concentration at half of the fitted maximal effect.

Compound	activity change, negative = inhibition	Potency
CCCc1c(OCCCOc2ccc(OCC(=O)O)cc2)ccc(C(C)=O)c1O	-21.6%	
Oc1ccc(Nc2ccccc2)cc1	-19.7%	
CCCC(=O)O[C@]1(C(=O)COC(=O)CC)CC[C@H]2[C@@H]3CCC4=CC(=O)CC[C@]4(C)[C@H]3[C@@H](O)C[C@@]21C	-3.31% [at 29.1 µM]	
Cc1cc2nc3ccc(=[N+](C)C)cc-3sc2cc1N		10.6 µM (active)
CC(N)CN (stereo not given)	8.64% [at 81.1 µM]	
CCCC1C(CC)=CC(CC)=CN1c1ccccc1 (stereo not given)	-11%	
CC(C)CCCC(=O)O	-5.56%	
O=C(Nc1ccc([N+](=O)[O-])cc1)Nc1ccc([N+](=O)[O-])cc1	0.506%	
Cc1ccc(S(=O)(=O)NC2CCCCC2)cc1	-3.63%	
Nc1ccc(S(=O)(=O)O)cc1	5.55% [at 81.1 µM]	
CCCCCCOC(=O)C(C)C	-7.29%	
O=C(O)c1c(O)c(-c2ccccc2)nc2ccccc12		16.8 µM (active)
Nc1c(I)cc(I)c(C(=O)N(CCC(=O)O)c2ccccc2)c1I	-1.3%	
CC(=O)Nc1ccc(N)cc1	-9.32% [at 81.1 µM]	
CCOC(=O)CC(=O)C(=O)OCC	-6.97%	
CNC(=S)NC	-12.1%	
CC(=O)[C@H]1CC[C@H]2[C@@H]3C[C@H](C)C4=CC(=O)CC[C@]4(C)[C@H]3[C@@H](O)C[C@]12C	-5.1%	
CCCCC(CC)C(=O)OCCOCCOCCOCCOC(=O)C(CC)CCCC (stereo not given)	-7.35%	
c1ccc(COCc2ccccc2)cc1	2.29% [at 81.1 µM]	
CC(C)(O)c1ccccc1CC[C@@H](SCC1(CC(=O)O)CC1)c1cccc(/C=C/c2ccc3ccc(Cl)cc3n2)c1	0.547%	

Compound	activity change, negative = inhibition	Potency
CCOC(=O)C(C)Oc1ccc(Oc2nc3ccc(Cl)cc3o2)cc1 (stereo not given)	-6.19%	
CC(=O)OCC(=O)[C@H]1CC[C@H]2[C@@H]3CCC4=CC(=O)CC[C@]4(C)[C@H]3CC[C@]12C	-7.95%	
Cc1oncc1C(=O)Nc1ccc(C(F)(F)F)cc1	-5.04%	
C[N+]1(C)CCC(=C(c2ccccc2)c2ccccc2)CC1	-0.894%	
C=CCOC(=O)/C=C\C(=O)OCC=C	-11.7% [at 81.1 µM]	
CCCCCCCCCOC(C)=O	-2.4%	
Cc1ccccc1N1C(=O)c2cc(S(N)(=O)=O)c(Cl)cc2NC1C (stereo not given)	0.095%	
O=C(c1ccc(O)cc1)c1ccc(Cl)cc1	-3.59% [at 81.1 µM]	
Oc1cc(O)c(Cl)cc1Cl	2.49% [at 81.1 µM]	
CC(C)(C)C(=O)O	5.68% [at 81.1 µM]	
NC(=O)N(O)[C@@H]1COc2cc(OCc3ccccc3)ccc21	-1.17%	
CCC(C)=O	0.883%	
Cc1cc(S(=O)(=O)O)ccc1N=Nc1c(O)ccc2ccccc12	7.34%	
O=C(O)c1snc(Cl)c1Cl	1.01%	
CC1CC(O)CC(C)(C)C1 (stereo not given)	-7%	
CCCCCC=CCC=CCCCCCCCC(=O)OCC	-2.46%	
C=CCNc1nc(NCC=C)nc(N2CCN(C(c3ccc(F)cc3)c3ccc(F)cc3)CC2)n1	7.58%	
CCCCN(CCCC)CCCOC(=O)c1ccc(N)cc1	-0.613%	
CO[C@H]1O[C@H](CO)[C@@H](O)[C@H](O)[C@H]1O	1.55%	
CC#N	0.692% [at 81.1 µM]	
